According to PubChem BioAssay (EPA / NIEHS):
Results filed as inconclusive are left out. The source holds several records for some structures; these can differ, active in one and inactive in another. Activity calls are given as the source filed them. Rule for the calls, unless noted: active = hit-call score of the fitted dose curve at least 0.9, where 1 is the maximum; inconclusive = response in the unintended direction; inactive = score below 0.9.

Tests used:
[1] = read-out: Tumor necrosis factor receptor 1 (TNFRSF1A), TNFRSF1A (gene 7132); experiment: LTEA_HepaRG_TNFRSF1A: Life Technologies and Expression Analysis (LTEA) Assay for Tumor necrosis factor receptor 1 (TNFRSF1A) using HepaRG (AID 2283535; active = hit-call score of the fitted dose curve at least 0.9, where 1 is the maximum; inactive = score below 0.9); settings: mRNA level, 48 h; actives raise or lower the signal
Procedure, shortened: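 Differentiated HepaRG cells in serum-free induction medium, exposed 48 h in duplicate to 8 half-log concentrations up to 100 uM in 0.5% DMSO. TNFRSF1A mRNA by Fluidigm TaqMan qRT-PCR, normalized to ACTB, GAPDH, POLR2A; bidirectional fit.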

[2] = read-out: Thyroid Hormone Responsive (THRSP), THRSP (gene 7069); experiment: LTEA_HepaRG_THRSP: Life Technologies and Expression Analysis (LTEA) Assay for Thyroid Hormone Responsive (THRSP) using HepaRG (AID 2283536; active = hit-call score of the fitted dose curve at least 0.9, where 1 is the maximum; inactive = score below 0.9); settings: mRNA level, 48 h; actives raise or lower the signal
Procedure, shortened: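 THRSP transcript quantified by Fluidigm qRT-PCR against three housekeeping genes after 48 h chemical exposure of HepaRG cells in serum-free induction medium; eight-point half-log series, top 100 uM, 0.5% DMSO vehicle, duplicate wells.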

[3] = read-out: UDP glucuronosyltransferase (UGT1A1), UGT1A1 (gene 54658); experiment: LTEA_HepaRG_UGT1A1: Life Technologies and Expression Analysis (LTEA) Assay for UDP glucuronosyltransferase (UGT1A1) using HepaRG (AID 2283538; active = hit-call score of the fitted dose curve at least 0.9, where 1 is the maximum; inactive = score below 0.9); settings: mRNA level, 48 h; actives raise or lower the signal
Procedure, shortened: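 Cells are plated, cultured 48 h, switched to serum-free induction medium, then dosed 48 h at eight concentrations (max 100 uM, 0.5% DMSO). RNA is isolated and UGT1A1 expression measured by qRT-PCR; changes versus DMSO are fitted in both directions.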

[4] = read-out: UDP glucuronosyltransferase (UGT1A6), UGT1A6 (gene 54578); experiment: LTEA_HepaRG_UGT1A6: Life Technologies and Expression Analysis (LTEA) Assay for UDP glucuronosyltransferase (UGT1A6) using HepaRG (AID 2283539; active = hit-call score of the fitted dose curve at least 0.9, where 1 is the maximum; inactive = score below 0.9); settings: mRNA level, 48 h; actives raise or lower the signal
Procedure, shortened: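 Differentiated HepaRG cells, ~100,000/well, were exposed for 48 h in serum-free induction medium with 0.5% DMSO to 8-point half-log series topping at 100 uM, in duplicate. mRNA measured by Fluidigm TaqMan qRT-PCR, normalized to ACTB, GAPDH and POLR2A.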

[5] = read-out: X-box binding protein 1 (XBP1), XBP1 (gene 7494); experiment: LTEA_HepaRG_XBP1: Life Technologies and Expression Analysis (LTEA) Assay for X-box binding protein 1 (XBP1) using HepaRG (AID 2283540; active = hit-call score of the fitted dose curve at least 0.9, where 1 is the maximum; inactive = score below 0.9); settings: mRNA level, 48 h; actives raise or lower the signal
Procedure, shortened: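 Differentiated human HepaRG cells in serum-free induction medium exposed 48 h in duplicate to eight half-log concentrations up to 100 uM in 0.5% DMSO. XBP1 mRNA measured by Fluidigm TaqMan qRT-PCR, normalized to ACTB, GAPDH, POLR2A; bidirectional fitting against DMSO.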

[6] = LTEA_HepaRG_LDH_cytotoxicity: Cytotoxicity Assessment in the Life Technologies and Expression Analysis (LTEA) Assay (AID 2283563)
Procedure, shortened: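 Differentiated HepaRG cells in serum-free induction medium, exposed 48 h in duplicate to 8 half-log concentrations up to 100 uM in 0.5% DMSO. Cytotoxicity from LDH measured in spent medium, fit relative to DMSO.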

[7] = molecular target: Cellular tumor antigen p53 (Homo sapiens) (UniProt P04637); experiment: TOX21_p53_BLA_p2_ratio: Tox21 HCT-116 p53 Agonism Beta-lactamase Assay, Ratio, Phase 2 (AID 2283592)
Procedure, shortened: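 First, HCT116 reporter cells settle for 5 h at 37C. Next, DMSO compound solutions are pinned in (217-fold dilution) and left 16 h. Finally, CCF4-AM substrate is loaded 2 h at room temperature and the 460/530 nm ratio read.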

[8] = molecular target: Cellular tumor antigen p53 (Homo sapiens) (UniProt P04637); experiment: TOX21_p53_BLA_p3_ratio: Tox21 HCT-116 p53 Agonism Beta-lactamase Assay, Ratio, Phase 3 (AID 2283596)
Procedure, shortened: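 Cells were seeded at 4000/well, rested 5 h at 37C, then dosed with DMSO compound solutions (217-fold dilution) for 16 h. CCF4-AM substrate was loaded for 2 h at room temperature, and the 460/530 nm emission ratio was fitted for gain of signal versus DMSO.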

[9] = TOX21_p53_BLA_p2_viability: Viability Assessment in the Tox21 HCT-116 p53 Agonism Beta-lactamase Assay, Phase 2 (AID 2283591);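 note: compound exposure lasted 16 h at 37 °C; actives lower the ATP signal meaning cytotoxicity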
Procedure, shortened: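 Cytotoxicity readout: CellTiter-Glo ATP luminescence, 30 min at room temperature, after the beta-lactamase read. Cells were HCT116 exposed 16 h at 37C to compounds pin-transferred at 217-fold dilution from DMSO stocks.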

[10] = ATG_XTT_Cytotoxicity: Cytotoxicity Assessment in the Attagene TRANS-FACTORIAL HepG2 Assay (AID 2283584);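 for AC50: XTT signal for cell number as viability in transfected HepG2 cells; cells exposed to compound for 24 h before reading; active means loss of viability signal versus DMSO baseline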
Procedure, shortened: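 HepG2 cells transiently transfected with GAL4-UAS multiple reporter units, dosed 24 h; cytotoxicity read by XTT as loss of signal versus DMSO baseline.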

Chain of Cellular tumor antigen p53 (Homo sapiens) (P04637 whole entry, looked up): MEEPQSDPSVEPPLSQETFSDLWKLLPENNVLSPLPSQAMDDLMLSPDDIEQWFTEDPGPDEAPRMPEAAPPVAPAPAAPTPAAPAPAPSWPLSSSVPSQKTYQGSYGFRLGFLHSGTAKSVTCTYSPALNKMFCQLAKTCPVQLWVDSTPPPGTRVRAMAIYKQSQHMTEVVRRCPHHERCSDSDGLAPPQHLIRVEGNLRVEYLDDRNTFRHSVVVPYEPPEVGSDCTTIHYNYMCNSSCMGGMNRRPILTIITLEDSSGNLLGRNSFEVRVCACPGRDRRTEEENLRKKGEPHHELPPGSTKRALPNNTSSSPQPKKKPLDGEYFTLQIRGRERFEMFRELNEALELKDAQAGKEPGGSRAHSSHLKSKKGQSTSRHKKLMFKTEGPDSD

Compound: O=C(O)c1ccc2c(c1)nc(C(=O)NC1CCN(C3CC3)CC1)n2Cc1cc(-c2ccc(Cl)s2)on1
- outcome [1]: inactive
- outcome [2]: inactive
- outcome [3]: inactive
- outcome [4]: inactive
- outcome [5]: inactive
- outcome [6]: inactive
- outcome [7]: inactive
- outcome [8]: inactive

Compound: CC(C)c1nnc2ccc(-c3ocnc3-c3cc(F)ccc3F)cn12
- outcome [1]: inactive
- AC50 [2]: 9.92 µM (active)
- AC50 [3]: 0.836 µM (active)
- AC50 [4]: 80.3 µM (active)
- AC50 [5]: 39 µM (active)
- outcome [6]: inactive
- outcome [9]: inactive

Compound: CCc1ccc(O)c(C(C)(C)C)c1
- outcome [1]: inactive
- outcome [2]: inactive
- outcome [3]: inactive
- outcome [4]: inactive
- outcome [5]: inactive
- outcome [6]: inactive
- outcome [10]: inactive
- AC50 [9]: 69.5 µM (active)
- AC50 [7]: 69.7 µM (active)
- outcome [8]: inactive

Compound: c1ccc2cc3ccccc3cc2c1
- outcome [1]: inactive
- outcome [2]: inactive
- AC50 [3]: 13.1 µM (active)
- outcome [4]: inactive
- outcome [5]: inactive
- outcome [6]: inactive
- outcome [9]: inactive
- outcome [7]: inactive
- outcome [8]: inactive

Compound: O=S1(=O)CCCO1
- outcome [1]: inactive
- outcome [2]: inactive
- outcome [3]: inactive
- outcome [4]: inactive
- outcome [5]: inactive
- outcome [6]: inactive
- outcome [10]: inactive
- outcome [9]: inactive
- outcome [7]: inactive
- outcome [8]: inactive

Compound: OC(CCl)CCl
- outcome [1]: inactive
- outcome [2]: inactive
- outcome [3]: inactive
- outcome [4]: inactive
- outcome [5]: inactive
- outcome [6]: inactive
- outcome [10]: inactive
- outcome [9]: inactive
- outcome [7]: inactive
- outcome [8]: inactive

Compound: c1ccc2ncccc2c1
- outcome [1]: inactive
- outcome [2]: inactive
- outcome [3]: inactive
- outcome [4]: inactive
- outcome [5]: inactive
- outcome [6]: inactive
- outcome [9]: inactive
- outcome [7]: inactive
- outcome [8]: inactive

Compound: C=CN1CCCC1=O
- outcome [1]: inactive
- outcome [2]: inactive
- outcome [3]: inactive
- outcome [4]: inactive
- outcome [5]: inactive
- outcome [6]: inactive
- outcome [10]: inactive
- outcome [9]: inactive
- outcome [7]: inactive
- outcome [8]: inactive

Compound: CCCCCCCCCC
- outcome [1]: inactive
- outcome [2]: inactive
- outcome [3]: inactive
- outcome [4]: inactive
- outcome [5]: inactive
- outcome [6]: inactive
- outcome [9]: inactive
- outcome [7]: inactive
- outcome [8]: inactive

Compound: CCCCCCCCN(C)C
- outcome [1]: inactive
- outcome [2]: inactive
- outcome [3]: inactive
- outcome [4]: inactive
- outcome [5]: inactive
- outcome [6]: inactive
- outcome [10]: inactive
- outcome [9]: inactive
- outcome [8]: inactive

Compound: CCCc1ccccc1
- outcome [1]: inactive
- outcome [2]: inactive
- outcome [3]: inactive
- outcome [4]: inactive
- outcome [5]: inactive
- outcome [6]: inactive
- outcome [7]: inactive

Compound: S=P(N1CC1)(N1CC1)N1CC1
- outcome [10]: inactive
- outcome [9]: inactive
- outcome [7]: inactive
- AC50 [8]: 48.8 µM (active)
- outcome [8]: inactive

Compound: CCOC(N)=O
- outcome [1]: inactive
- outcome [2]: inactive
- outcome [3]: inactive
- outcome [4]: inactive
- outcome [5]: inactive
- outcome [6]: inactive
- outcome [9]: inactive
- outcome [7]: inactive
- AC50 [8]: 88.1 µM (active)
- outcome [8]: inactive

Compound: CCCCCCCCCCCCCCCCOS(=O)(=O)O
- outcome [1]: inactive
- AC50 [2]: 41.1 µM (active)
- outcome [3]: inactive
- outcome [4]: inactive
- outcome [5]: inactive
- outcome [6]: inactive
- AC50 [10]: 79 µM (active)
- outcome [9]: inactive
- outcome [7]: inactive
- outcome [8]: inactive

Compound: NC(=O)NN=Cc1ccc([N+](=O)[O-])o1
- outcome [1]: inactive
- outcome [2]: inactive
- outcome [3]: inactive
- outcome [4]: inactive
- outcome [5]: inactive
- outcome [6]: inactive
- outcome [10]: inactive
- outcome [9]: inactive
- outcome [7]: inactive
- outcome [8]: inactive

Compound: C[C@]12C=CC(=O)C=C1CC[C@H]1[C@@H]3C[C@@H](O)[C@](O)(C(=O)CO)[C@@]3(C)C[C@H](O)[C@@]12F
- outcome [1]: inactive
- outcome [2]: inactive
- outcome [3]: inactive
- outcome [4]: inactive
- outcome [5]: inactive
- outcome [6]: inactive
- outcome [10]: inactive
- outcome [9]: inactive
- outcome [7]: inactive
- outcome [8]: inactive
